Source: PubChem
Only some compounds are listed: those with a hit (about 1.3% of all), similar ones and a draw of the others.
Anesthetic bind: qHTS Assay for Identification of Novel General Anesthetics | Ferritin light chain (Equus caballus), P02791 | apoferritin/1-aminoanthracene competitive binding, fluorescence | Potency, µM (top dose mostly 77.5 µM), for the others: at the top dose activity change, negative = displacement, most hits filed as inhibitors | 350,000 compounds, 0.074% hits | AID 485281, 2010; further: potency means the concentration at half of the fitted maximal effect; on the % scale 0 is the no-effect control and ±100 the full control effect; nearly all actives have a fitted effect of over 20% in size
Target sequence (P02791 2-175 limits assumed): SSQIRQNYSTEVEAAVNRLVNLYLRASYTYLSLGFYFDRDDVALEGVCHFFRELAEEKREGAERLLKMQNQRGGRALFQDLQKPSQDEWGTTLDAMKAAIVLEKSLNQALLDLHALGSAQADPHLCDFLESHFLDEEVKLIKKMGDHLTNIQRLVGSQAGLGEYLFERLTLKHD
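In PBS, apoferritin at 10 uM is loaded with 1-AMA from a 50% saturated solution. After 10 min of compound exposure at ambient temperature, reduced 535 nm fluorescence indicates probe displacement.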
PKM2 activator: qHTS Assay for Activators of Human Muscle isoform 2 Pyruvate Kinase; 260,000 compounds, 0.34% hits; AID 1631, 2009; purified PKM2, Kinase-Glo ATP luminescence, activation; response scale: 0% is enzyme alone, no compound; Pyruvate kinase PKM (Homo sapiens), P14618; Potency, µM (doses to about 57.5 µM), without a hit: at the highest dose activation, usual class: activators; further: potency means the concentration at half of the fitted maximal effect; on the % scale 0 is the no-effect control and ±100 the full control effect; nearly all actives have a fitted effect of over 55% in size
Target sequence (P14618 whole entry, looked up, canonical isoform): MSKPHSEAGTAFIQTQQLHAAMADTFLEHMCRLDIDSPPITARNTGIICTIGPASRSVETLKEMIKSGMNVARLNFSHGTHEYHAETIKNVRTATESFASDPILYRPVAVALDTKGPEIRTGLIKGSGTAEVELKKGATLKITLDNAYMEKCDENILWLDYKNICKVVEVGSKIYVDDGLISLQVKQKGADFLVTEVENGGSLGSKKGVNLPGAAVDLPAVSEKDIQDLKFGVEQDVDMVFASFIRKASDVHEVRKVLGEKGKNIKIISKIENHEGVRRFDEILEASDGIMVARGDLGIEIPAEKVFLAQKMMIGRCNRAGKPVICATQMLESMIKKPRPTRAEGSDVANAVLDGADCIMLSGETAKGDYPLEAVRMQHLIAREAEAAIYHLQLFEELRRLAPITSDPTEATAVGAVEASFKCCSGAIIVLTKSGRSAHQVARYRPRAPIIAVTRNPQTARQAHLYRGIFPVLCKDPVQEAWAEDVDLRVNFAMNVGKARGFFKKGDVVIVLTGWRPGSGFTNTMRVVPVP
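ATP formation by purified human PK-M2, quantified via coupled luciferase luminescence after 1 h at room temperature with 0.1 mM ADP and 0.5 mM PEP final.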
BRCA1 expr up: qHTS Assay to Identify Small Molecule Activators of BRCA1 Expression; MCF7-BRCA1-FFLuc reporter, luminescence, 48 h; response scale: scaled: vehicle 0%, 10 µM genistein 100%; AID 624202, 2012; Potency, µM (series often up to 46.1 µM), without a hit: top-dose activation, actives largely listed as activators; 380,000 compounds, 1.1% hits; further: potency means the concentration at half of the fitted maximal effect; nearly all actives have a fitted effect of over 80% in size
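First, MCF7-BRCA1-FFLuc cells (2000/well) attach for 2 h; next, compounds are pin-added and incubated 48 h at 37 °C; finally, luciferase reagent is added and luminescence read after 15 min.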
a7 integrin act: qHTS for Activators of Integrin-Mediated Alleviation for Muscular Dystrophy; alpha7betagal myoblasts, beta-gal FDG fluorescence, 48 h; Potency, µM (top dose mostly 38.3 µM), without a hit: at the top dose activation, hits mostly activators; 350,000 compounds, 0.064% hits; AID 624291, 2012;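 further: potency means the concentration at half of the fitted maximal effect; 100% = response of the positive control SU9516; nearly all actives have a fitted effect of over 60% in size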
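Alpha7betagal+/- myoblasts (passage 13) were plated 16-24 hr, then exposed to compounds (1:260 dilution of DMSO stock) for 48 hours at 37C. After MPER lysis, β-galactosidase reporter activity was read as FDG fluorescence (ex 480/em 540) after 30 minutes.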
IL2 activator: qHTS of IL-2 Activators. IL-2 activation reporter assay, cell-based qHTS; stimulated with anti-CD3/CD4/CD28 beads; in transgenic mouse T cells. activation, % (series mostly up to about 46 µM). 360,000 compounds, 0.065% hits. AID 652025, 2013; in the data active means activation above about 50%; inconclusive means mostly about 30% to 49%; further: 0% is about no effect
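Readout is EGFP and DsRed signal by fluorescent plate cytometry after 18 h at 37 degrees C. Transgenic mouse T cells (750/well) received compound for 60 min before bead stimulation (anti-CD3, anti-CD4, anti-CD28); memory T cells served as non-tolerant control.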
Numbers without * were called inactive; ? = inconclusive; . = not tested or not shown; ! = not active in a repeat; [ ] = remark or other dose. Unless noted, the call rests on the fitted dose curve; in most records, active means well fitted curve in the direction sought with a large enough effect; inconclusive means small, poorly fitted or top-dose-only effect, or another doubt; inactive means no such curve, though single readings can be large; an effect the other way counts as inactive or inconclusive.

SMILES	Anesthetic bind	PKM2 activator	BRCA1 expr up	a7 integrin act	IL2 activator
COc1cccc2c(=O)c3ccccc3oc12	-2%	-7%	?	0%	0
CCCNC(=O)c1cccc(Br)c1	-5%	-4%	-1%	-7%	0
CCC(C)N1C(=O)S/C(=C/c2ccc(N3CCOCC3)cc2C)C1=O (stereo not given)	-15%	3%	8.9µM*	1%	-5
CCN1CCc2nc(NC(=O)c3ccc4c(c3)OCCO4)sc2C1	-9%	-13%	4.5µM*	-19%	-1
c1ccc(OCc2nn3c(Cn4cnc5ccccc54)nnc3s2)cc1	-2%	4.5µM*	-51%	-10%	-1
Cc1ccc2cc(NC(=O)c3ccc(C(C)(C)C)cc3)ccc2n1	-15%	.	?	-2%	-2
COc1cc(/C=C(\C#N)C(=O)Nc2cccc(C(=O)O)c2)ccc1OCc1ccc(F)cc1	-14%	-19%	11µM*	14%	0
CN(CC(=O)O/N=C(\N)c1cccc([N+](=O)[O-])c1)S(=O)(=O)c1ccccc1	28µM*	-3%	1%	3%	-4
CCN(CC)c1ccc(/C=N/N2CCOCC2)cc1	-6%	-2%	3.2µM*	1%	1
O=C(O)c1ccc(C(=O)Nc2cccc3cccnc23)cc1	.	.	0%	.	.
Cc1ccc(S(=O)(=O)CC(=O)c2ccc([N+](=O)[O-])cc2)cc1	-7%	22µM*	15%	7%	0
O=C(Nc1cccc(F)c1)C1CCN(S(=O)(=O)c2cccc3nsnc23)CC1	-7%	.	.	.	.
Cc1ccnc2ccc(F)cc12	.	.	109%	.	.
Cc1ccc(S(=O)(=O)c2cnc(SCC(=O)Nc3cc(C)cc(C)c3)nc2N)cc1	-8%	.	-31%	.	.
O=C(Cc1cccs1)NCCc1ccc(F)cc1	-14%	2%	2%	1%	0
CCOc1cc(Br)c(/C=C2/C(=O)N(C)C(=S)N2CC(=O)OC)cc1OC	-16%	1%	-19%	3%	100*
CCC(=O)Nc1ccc(-c2nnc(SCc3ccccc3)n2C)cc1	.	.	6%	.	.
CCOC(=O)c1ccc(NC(=S)N2CCC(O)CC2)cc1	-5%	-8%	13µM*	7%	-4
O=C(OCc1ccccc1)/C(=C/c1cccc2ccccc12)NC(=O)c1ccccc1	-1%	-8%	-15%	?	-4
O=[N+]([O-])c1ccc(-c2ccc(/C=N/O)o2)cc1	-14%	-2%	8.9µM*	-19%	-3
Oc1ccc(Br)cc1C=Nc1cccn2cc(-c3ccccc3)nc12	229%	-29%	6.3µM*	28%	3
Cc1ccnc(SCC(=O)c2ccc(Br)s2)n1	?	.	35%	9%	-1
O=C(N/N=C/c1ccc2c(c1)OCO2)c1ccc2c(c1)OCO2	0%	-4%	8.9µM*	1%	-1
O=C(Nc1nc(-c2ccccc2)cs1)c1ccco1	-8%	0%	7.1µM*	-13%	1
CCN1CCN(C(c2ccc(SC)cc2)c2c(O)cc(C)n(Cc3ccco3)c2=O)CC1 (stereo not given)	64%	.	.	.	.
SMILES	Anesthetic bind	PKM2 activator	BRCA1 expr up	a7 integrin act	IL2 activator
COc1ccc(S(=O)(=O)N2CCN(C(=O)COc3ccc4c(C)cc(=O)oc4c3)CC2)cc1	-12%	14µM*	2%	-28%	-5
CC(=O)Nc1ccccc1NS(=O)(=O)c1ccccc1[N+](=O)[O-]	-4%	40µM*	0%	-25%	0
O=C(COc1ccccc1C(=O)Nc1ccccc1)Nc1cccc(Cl)c1	.	.	-39%	.	.
O=C(Nc1nc(-c2ccc3c(c2)OCCO3)cs1)c1ccc(Br)o1	.	.	5%	-5%	1
Cc1ccc(/C=N/NC(=O)c2ccc3ccccc3c2)s1	-6%	1%	36%	-22%	0
O=C(CSc1nccn1-c1ccc(Cl)cc1)Nc1cccc2ccccc12	67%	.	.	.	.
Nc1ccc(C(=O)OCc2nc3c(ccc4ccccc43)[nH]2)cc1	-6%	4%	7.1µM*	22%	-1
Cn1ccc(C(=O)Nc2ccc(Br)cc2Br)n1	-14%	-2%	2.2µM*	27%	0
CC(C)c1ccc(NC(=O)C2=NNC(=O)CC2)cc1	-2%	0%	2.2µM*	18%	-1
O=C(O)CCCCCN1C(=O)/C(=C\c2ccc(-c3ccc(Cl)cc3)o2)SC1=S	-10%	32µM*	-18%	-16%	-2
COc1ccc(-c2ccc(-c3nnn(CC(=O)N4CCOCC4)n3)cc2)cc1	-9%	1%	1.4µM*	-7%	0
O=C(c1ccc(F)cc1)N1CCC(c2ccccc2)C1 (stereo not given)	-1%	-2%	6.3µM*	26%	-3
COc1ccccc1N/N=C1\COC(C)(C)CC1=O	0%	0%	2%	16%	2
CC(=O)c1sc(NC(=O)c2ccc(C)c(C)c2)nc1C	-7%	-9%	?	-22%	1
O=C(NCc1ccco1)c1ccc(COc2cc(Cl)ccc2Cl)cc1	-4%	7%	7.9µM*	15%	1
Cn1cnc(S(=O)(=O)N2CCCC(C(=O)NCc3ccccc3)C2)c1 (stereo not given)	0%	.	.	.	.
COc1cccc(CNC(=O)Cn2nc(-c3ccc(Cl)cc3)ccc2=O)c1	6.3µM*!	-1%	3%	15%	-2
Cc1cc(C(=O)N/N=C/c2ccc(C)s2)n[nH]1	-7%	.	7.1µM*	-10%	3
COc1cccc(C(=O)O/N=C/c2ccc(Sc3ccc(C)cc3)nc2)c1	-19%	-4%	7.1µM*	11%	-2
Nn1c(CSc2ccccn2)nc2ccccc2c1=O	-22%	1%	10µM*	-7%	0
C=C[C@@H]1CN2CCC1C[C@@H]2C(O)c1ccnc2ccc(OC)cc12 (stereo not given in full)	-11%	.	.	.	.
Cn1c(C(=O)NCCC2=CCCCC2)cc2c(=O)n3ccccc3nc21	64%	-2%	11µM*	7%	2
Cc1nn(-c2ccccn2)c2c1-c1nc(N)sc1CC2	.	.	-7%	.	.
Cc1ccc(Nc2nc3nonc3[nH]c2=O)cc1	-15%	0%	11µM*	5%	-1
CCN(CC)/[N+]([O-])=N/OCOC(=O)C(C)c1ccc(CC(C)C)cc1 (stereo not given)	.	.	4%	.	.
COc1ccc(Nc2nc(CC(C)=O)ns2)cc1	-11%	0%	10µM*	32%	0
CC1(C)CC(=O)c2cnc(NC3CC3)nc2C1	-10%	1%	28%	-1%	-6
COC(=O)C1=C(C(=O)OC)[C@@H]2Nc3ccccc3[C@@]23C[C@@H](C(=O)OC)N(S(=O)(=O)c2ccc(C)cc2)C3=N1	.	-7%[11.5 µM]	.	.	.
Cc1cc(/C=C2\SC(=S)NC2=O)c(C)n1-c1ccc(O)cc1	-3%	-7%	2.2µM*	-12%	1
